# Inconclusive results are not listed. Where a call stands in place of a potency, no number is given. The source made the active and inactive calls. The call rests on the fitted dose curve; in most records, active means well fitted inhibition curve with a large enough effect in the repeat runs; inconclusive means weak or mixed curves; inactive means no such curve, though single readings can be large or run the other way.
# Molecular target: Cytochrome P450 2C9 (Homo sapiens) (UniProt P11712)
# Test: Cytochrome P450 Family 2 Subfamily C Member 9 (CYP2C9) small molecule antagonists: luciferase reporter qHTS assay (AID 1671198)
# Details: P450-Glo CYP2C9 enzyme assay, luciferin luminescence; series mostly up to 115 µM
# How it was run: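 P450-Glo proluciferin substrate with CYP2C9 enzyme; 10 min RT preincubation, then NADPH regeneration 1 h at 37C; luciferin detection reagent 20 min RT, luminescence in relative luminescence units.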
# Further: nearly all actives have a fitted effect of over 50% in size.
# Potency means the concentration at half of the fitted maximal effect.
# Cytochrome P450 2C9 (Homo sapiens), sequence (P11712 whole entry, looked up): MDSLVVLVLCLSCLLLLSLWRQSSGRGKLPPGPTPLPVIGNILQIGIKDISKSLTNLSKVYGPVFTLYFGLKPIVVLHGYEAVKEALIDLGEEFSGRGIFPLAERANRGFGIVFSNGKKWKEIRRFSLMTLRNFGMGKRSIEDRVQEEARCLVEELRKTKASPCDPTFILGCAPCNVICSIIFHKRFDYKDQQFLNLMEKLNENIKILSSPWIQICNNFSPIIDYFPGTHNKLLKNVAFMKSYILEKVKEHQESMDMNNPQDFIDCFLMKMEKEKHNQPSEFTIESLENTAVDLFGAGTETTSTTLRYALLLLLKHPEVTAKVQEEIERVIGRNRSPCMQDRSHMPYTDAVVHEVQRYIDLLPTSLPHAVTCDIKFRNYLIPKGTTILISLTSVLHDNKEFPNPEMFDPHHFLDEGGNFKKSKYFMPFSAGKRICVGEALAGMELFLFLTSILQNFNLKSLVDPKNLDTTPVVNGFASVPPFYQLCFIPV
row,Compound,Potency
1,COc1ccc(CN(CCN(C)C)c2ncccn2)cc1,inactive
2,O=C(O)CCc1nc2ccccc2[nH]1,inactive
3,COc1ccc(/C=C/S(=O)(=O)NC(=O)c2ccc(C)cc2Cl)cc1,17.8 µM (active)
4,COc1ccc(/C=C/c2cc(OC)cc(=O)o2)cc1,inactive
5,Nc1cccc2c(=O)[nH][nH]c(=O)c12,inactive
6,C[C@@H](O)[C@H]1C(=O)N2C(C(=O)O)=C(S[C@@H]3CN[C@H](CNS(N)(=O)=O)C3)[C@H](C)[C@H]12,15.5 µM (active)

# Molecular target: Cytochrome P450 1A2 (Homo sapiens) (UniProt P05177)
# Sequence (P05177 whole entry, looked up): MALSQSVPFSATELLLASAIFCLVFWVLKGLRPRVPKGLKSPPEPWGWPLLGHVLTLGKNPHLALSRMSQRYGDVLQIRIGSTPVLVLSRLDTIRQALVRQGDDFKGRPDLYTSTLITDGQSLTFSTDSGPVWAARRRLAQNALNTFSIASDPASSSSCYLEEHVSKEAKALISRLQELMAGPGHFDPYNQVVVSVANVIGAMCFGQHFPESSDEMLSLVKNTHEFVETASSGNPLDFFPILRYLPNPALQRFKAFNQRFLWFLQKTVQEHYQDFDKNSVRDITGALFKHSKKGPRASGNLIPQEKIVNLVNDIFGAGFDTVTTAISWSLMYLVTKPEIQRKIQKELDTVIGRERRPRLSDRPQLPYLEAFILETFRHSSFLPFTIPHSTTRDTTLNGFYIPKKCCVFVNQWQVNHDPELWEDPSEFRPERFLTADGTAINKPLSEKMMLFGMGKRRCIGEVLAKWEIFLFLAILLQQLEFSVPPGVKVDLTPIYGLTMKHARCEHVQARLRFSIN
# Test: Cytochrome P450 Family 1 Subfamily A Member 2 (CYP1A2) small molecule antagonists: luciferase reporter qHTS assay (AID 1671199)
# Details: P450-Glo CYP1A2 enzyme, luciferin luminescence, 1 h; series mostly up to 115 µM
# How it was run: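 P450-Glo CYP1A2, 1536-well qHTS: enzyme/proluciferin substrate + cpd (DMSO), 10 min RT; NADPH regen, 1 h RT; detection reagent, 20 min; luminescence, RLU.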
row,Compound,Potency
1,Cc1ccc(S(=O)(=O)NC(=O)NC2CCCC2)cc1,inactive
2,Sc1nc(S)nc(S)n1,inactive
3,CC1(C)[C@@H]2CC[C@]3(C2)[C@@H]1C(=O)CCC3(C)C,inactive
4,O=C1c2ccccc2C(=O)C1c1ccc2cc(S(=O)(=O)O)cc(S(=O)(=O)O)c2n1,43.2 µM (active)
5,OCCc1ccncc1,22.4 µM (active)
6,CC(C)=CCCC(C)C=O (stereo unspecified),inactive
7,CCCCCCCCNC,inactive
8,O=C(O)COCC(=O)O,inactive
9,CCC(C)CCCC(C)(C)O (stereo unspecified),inactive
10,CCCCC(CC)COCCC#N (stereo unspecified),inactive
11,CC(C)(C)c1cc(C=O)cc(C(C)(C)C)c1O,inactive
12,Cc1nc2sccn2c(=O)c1CCN1CCC(=C(c2ccc(F)cc2)c2ccc(F)cc2)CC1,inactive
13,COC(=O)/C=C/C(C)=C\C=C\C(C)=C\C=C\C=C(C)\C=C\C=C(C)\C=C\C(=O)O,inactive
14,O=C(c1ccc(Cl)cc1)c1ccc(Cl)cc1,2.52 µM (active)
15,O=C(O)c1ccccc1-n1cc(C(=O)O)c(=O)c2cc(Nc3c(F)cc(F)cc3Cl)c(Cl)cc21,inactive
